# Source: PubChem BioAssay AID1568 (National Center for Advancing Translational Sciences (NCATS), 2009)
# Records with an inconclusive call do not appear. Where a call stands in place of a potency, no number is given. Active and inactive are the calls of the source. Calls come from the whole dose curve; as a rule, active = well fitted curve in the direction sought with a large enough effect; inconclusive = small, poorly fitted or top-dose-only effect, or effect the other way, or another doubt; inactive = no such curve, though single readings can be large or run the other way.
# Experiment: Cell Viability Secondary Assay to Characterize qHTS Inhibitors of the Interaction of Thyroid Hormone Receptor and Steroid Receptor Coregulator 2
# Settings: cell viability counter-screen, qHTS titration; series mostly up to 29.9 µM
# Description: NIH Molecular Libraries Probe Production Network [MLPCN]
# NIH Chemical Genomics Center [NCGC]
# Assay Provider: R. Kip Guy, St. Jude Children's Research Hospital
# Thyroid receptor (TR) regulates many homeostatic processes including basal metabolism, cardiovascular function, body weight, and lipid trafficking. TR modulators are potential therapeutics for obesity and hyperlipidemias but current thyroid analogs have undesirable side effects, particularly cardiac stimulation. This secondary assay characterized selected actives identified in the qHTS for Inhibitors of the Interaction of Thyroid Hormone Receptor and Steroid Receptor Coregulator 2. The human follicular thyroid carcinoma cell line WRO (kindly provided by Dr. M. D. Ringel) stably expresses TRbeta and a luciferase reporter gene fused to TR response element. The effect of compounds on the viability of these cells was assessed by measuring ATP levels. Compounds that reduce cell viability are likely cytotoxic.
# NCGC Assay Protocol Summary:
# Cells were maintained in RPMI 1640 culture medium supplemented with 10% heat-inactivated FBS, 0.33 mg/ml hygromycin, 0.33 mg/ml geneticin, 50 units/ml penicillin, 50 ug/ml streptomycin. Cells were harvested and resuspended at 330,000 cells/ml in assay medium (50% DMEM 50% F-12 medium without Phenol-Red (Cellgro #16-405-CV), L-glutamine, 10% heat inactivated and charcoal treated FBS, 100 uM non-essential amino acid, 50 units/ml penicillin, 50 ug/ml streptomycin). Cells were dispensed at 10,000 cells/30 ul/well into 384 well plates (Corning 3917) and incubated 12 h at 37 C and 5% CO2. Compounds and T3 (100nM final concentration) were added using a pin tool and plates were incubated 16 h incubation at 37 C and 5% CO2. Following incubation, plates were equilibrated at ambient temperature for 30 min, 20 ul of CellTiter-Glo (Promega) was added and luminescence was detected by an EnVision (PerkinElmer).
row,Structure (SMILES),Potency
1,O=C(O)CC1OCC=C2CN3CCC45C6=CC(=O)C(=O)C([N+](=O)[O-])=C6NC4C1C2CC35 (stereo not given),inactive
2,CN1CC[C@@]2(C)c3cc(O)ccc3N(C)C2O1 (stereo not given in full),14.1 µM (active)
3,Cc1[nH]n(-c2ccccc2)c(=O)c1C(c1ccc([N+](=O)[O-])cc1)c1c(C)[nH]n(-c2ccccc2)c1=O,inactive
4,CCCCCn1c(N)c(C(=O)NCc2cccs2)c2nc3ccccc3nc21,inactive
5,COP(=S)(OC)Oc1ccc([N+](=O)[O-])cc1,31.6 µM (active)
